Holding throughout (assay): DAPPL (digital affinity profiling via proximity ligation, sequencing); 10 mM Tris-HCl pH 7.5, 50 mM NaCl, 1 mM DTT, 4% glycerol, room temperature, 30 min; GST-TFs on glutathione beads, 16-mer random dsDNA library, 0.1% formaldehyde crosslink after washing; high values mean tight binding
Holding throughout (conditions): protein: recombinant; tags: N-terminal GST; dsDNA, one strand shown

The target in assay [1] is T1, ELK1 (Homo sapiens, UniProt P19419 1-428).
T1 sequence: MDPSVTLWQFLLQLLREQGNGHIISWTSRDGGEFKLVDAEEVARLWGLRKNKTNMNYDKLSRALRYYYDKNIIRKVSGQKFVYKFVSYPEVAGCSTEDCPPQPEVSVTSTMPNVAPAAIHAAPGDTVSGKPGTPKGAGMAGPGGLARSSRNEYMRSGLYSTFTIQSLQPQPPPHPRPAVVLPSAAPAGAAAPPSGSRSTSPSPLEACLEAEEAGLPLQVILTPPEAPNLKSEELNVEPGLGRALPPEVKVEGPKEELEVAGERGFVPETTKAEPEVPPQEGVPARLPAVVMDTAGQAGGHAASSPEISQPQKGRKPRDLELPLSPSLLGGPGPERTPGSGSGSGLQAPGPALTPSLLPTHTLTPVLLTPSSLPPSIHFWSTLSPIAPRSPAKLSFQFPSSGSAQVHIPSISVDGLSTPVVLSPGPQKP
A digest of the protocol:
(§1)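 Pools were built from human transcription factors expressed in yeast as GST fusions, captured on glutathione beads and DNA-barcoded, along with a tag-only sample. Incubation with 200 nmole of a 16-mer random double-stranded DNA library lasted 30 min at room temperature in Tris/NaCl/DTT/glycerol buffer, and was followed by washing, 0.1% formaldehyde crosslinking, proximity ligation, PCR amplification and Illumina NextSeq500 sequencing. Binding signal is the quotient of each hexamer's read frequency for a factor and its frequency for the tag-only sample.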

Assay [2] has as its target T2, GABPA (Homo sapiens, UniProt Q06546 1-454).
T2 sequence: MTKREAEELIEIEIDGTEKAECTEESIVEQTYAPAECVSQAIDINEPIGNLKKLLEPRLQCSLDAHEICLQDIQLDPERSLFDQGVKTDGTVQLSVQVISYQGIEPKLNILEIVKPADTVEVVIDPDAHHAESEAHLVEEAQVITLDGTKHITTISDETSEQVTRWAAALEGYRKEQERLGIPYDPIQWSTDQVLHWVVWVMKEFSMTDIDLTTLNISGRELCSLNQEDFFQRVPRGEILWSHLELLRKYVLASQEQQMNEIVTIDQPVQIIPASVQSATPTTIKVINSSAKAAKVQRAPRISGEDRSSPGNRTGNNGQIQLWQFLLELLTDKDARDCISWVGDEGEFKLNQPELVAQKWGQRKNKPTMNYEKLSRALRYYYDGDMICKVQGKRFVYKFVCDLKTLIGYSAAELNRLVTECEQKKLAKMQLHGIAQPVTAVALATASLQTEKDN
A digest of the protocol: as §1

Assay [3] has as its target T3, ERG (Homo sapiens, UniProt P11308 1-479).
T3 sequence: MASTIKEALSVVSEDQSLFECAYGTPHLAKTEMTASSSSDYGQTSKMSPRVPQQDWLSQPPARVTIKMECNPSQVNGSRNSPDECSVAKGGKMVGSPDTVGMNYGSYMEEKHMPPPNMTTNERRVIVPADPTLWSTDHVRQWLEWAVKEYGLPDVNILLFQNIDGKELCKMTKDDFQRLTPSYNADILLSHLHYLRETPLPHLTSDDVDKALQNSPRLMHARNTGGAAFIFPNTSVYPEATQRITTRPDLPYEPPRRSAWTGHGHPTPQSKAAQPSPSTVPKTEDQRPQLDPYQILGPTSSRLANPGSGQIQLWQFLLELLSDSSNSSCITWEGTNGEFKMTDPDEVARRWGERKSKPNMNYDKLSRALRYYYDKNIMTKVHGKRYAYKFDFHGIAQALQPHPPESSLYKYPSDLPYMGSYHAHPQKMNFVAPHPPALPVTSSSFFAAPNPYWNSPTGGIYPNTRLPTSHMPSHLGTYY
Put shortly: as §1

In assay [4] the target is ELF1 (Homo sapiens, UniProt P32519 1-619). Put shortly:
as §1

The target in assay [5] is T4, EHF (Homo sapiens, UniProt Q9NZC4 1-300).
T4 sequence: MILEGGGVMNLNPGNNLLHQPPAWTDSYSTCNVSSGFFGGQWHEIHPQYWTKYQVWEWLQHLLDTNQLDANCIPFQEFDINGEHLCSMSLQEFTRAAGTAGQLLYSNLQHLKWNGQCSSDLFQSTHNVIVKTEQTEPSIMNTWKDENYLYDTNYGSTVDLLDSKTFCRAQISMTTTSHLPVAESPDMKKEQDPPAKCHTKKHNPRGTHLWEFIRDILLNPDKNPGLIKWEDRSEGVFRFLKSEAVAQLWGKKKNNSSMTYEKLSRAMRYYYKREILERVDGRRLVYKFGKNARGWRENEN
A digest of the protocol: as §1

In assay [6] the target is SPI1 (Homo sapiens, UniProt P17947 1-270). Put shortly:
as §1

Assay [7] has as its target SPIB (Homo sapiens, UniProt Q01892 1-262). Put shortly:
as §1

Assay [8] has as its target T5, FEV (Homo sapiens, UniProt Q99581 1-238).
T5 sequence: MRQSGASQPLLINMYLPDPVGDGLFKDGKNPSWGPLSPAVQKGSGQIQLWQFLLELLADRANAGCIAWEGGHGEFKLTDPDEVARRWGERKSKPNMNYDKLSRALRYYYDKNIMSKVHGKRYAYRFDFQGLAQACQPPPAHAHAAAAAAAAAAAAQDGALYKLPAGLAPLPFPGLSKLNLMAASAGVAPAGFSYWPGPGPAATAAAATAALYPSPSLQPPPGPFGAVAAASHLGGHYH
Put shortly: as §1

In assay [9] the target is ETV5 (Homo sapiens, UniProt P41161 1-510). A digest of the protocol: as §1
ETV5, sequence (P41161 whole entry): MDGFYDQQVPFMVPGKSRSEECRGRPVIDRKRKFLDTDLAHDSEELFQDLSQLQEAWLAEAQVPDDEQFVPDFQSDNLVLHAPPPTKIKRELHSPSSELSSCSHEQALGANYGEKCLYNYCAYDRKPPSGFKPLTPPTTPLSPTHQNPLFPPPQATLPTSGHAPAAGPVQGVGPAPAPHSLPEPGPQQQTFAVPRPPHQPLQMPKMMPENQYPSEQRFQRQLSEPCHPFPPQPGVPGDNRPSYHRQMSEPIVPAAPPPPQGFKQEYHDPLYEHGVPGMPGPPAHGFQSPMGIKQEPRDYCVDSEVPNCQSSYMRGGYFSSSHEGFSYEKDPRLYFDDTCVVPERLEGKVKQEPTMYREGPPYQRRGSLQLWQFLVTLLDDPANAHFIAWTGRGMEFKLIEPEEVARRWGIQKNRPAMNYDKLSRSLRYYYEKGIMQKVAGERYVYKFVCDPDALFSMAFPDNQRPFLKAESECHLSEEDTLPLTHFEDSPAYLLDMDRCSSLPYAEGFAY
Assay [10] deals with ELF4 (Homo sapiens, UniProt Q99607 1-663). A digest of the protocol: as §1
ELF4, sequence (Q99607 whole entry): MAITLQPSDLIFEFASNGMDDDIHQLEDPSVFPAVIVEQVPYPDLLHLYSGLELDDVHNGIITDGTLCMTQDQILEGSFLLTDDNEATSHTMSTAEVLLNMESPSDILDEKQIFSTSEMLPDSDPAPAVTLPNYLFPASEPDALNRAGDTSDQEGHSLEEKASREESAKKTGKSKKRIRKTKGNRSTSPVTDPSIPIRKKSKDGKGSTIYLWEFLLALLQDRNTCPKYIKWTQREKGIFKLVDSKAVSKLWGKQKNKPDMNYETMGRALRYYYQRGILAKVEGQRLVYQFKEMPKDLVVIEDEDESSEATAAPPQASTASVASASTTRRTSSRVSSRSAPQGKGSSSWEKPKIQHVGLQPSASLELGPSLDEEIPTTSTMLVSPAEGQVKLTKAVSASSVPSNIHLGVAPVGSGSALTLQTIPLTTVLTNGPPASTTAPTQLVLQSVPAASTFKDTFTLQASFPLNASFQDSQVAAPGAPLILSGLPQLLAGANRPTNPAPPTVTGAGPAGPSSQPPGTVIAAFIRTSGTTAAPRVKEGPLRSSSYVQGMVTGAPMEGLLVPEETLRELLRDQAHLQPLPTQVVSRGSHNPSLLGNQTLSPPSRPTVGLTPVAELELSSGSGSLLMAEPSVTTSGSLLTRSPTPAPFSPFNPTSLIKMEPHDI
Assay [11] deals with T6, ELK4 (Homo sapiens, UniProt P28324-2 1-405).
T6 sequence: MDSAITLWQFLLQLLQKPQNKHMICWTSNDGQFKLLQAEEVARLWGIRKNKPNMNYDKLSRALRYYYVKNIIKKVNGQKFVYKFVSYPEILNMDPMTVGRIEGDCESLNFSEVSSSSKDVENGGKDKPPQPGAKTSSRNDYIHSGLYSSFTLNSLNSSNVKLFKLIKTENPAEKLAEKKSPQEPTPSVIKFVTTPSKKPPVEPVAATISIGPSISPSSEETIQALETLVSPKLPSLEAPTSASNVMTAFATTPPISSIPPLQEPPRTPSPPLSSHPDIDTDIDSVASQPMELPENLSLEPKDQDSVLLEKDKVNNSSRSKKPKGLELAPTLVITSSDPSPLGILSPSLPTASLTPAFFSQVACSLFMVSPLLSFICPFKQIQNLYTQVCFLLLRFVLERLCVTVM
A digest of the protocol:
as §1

The target of assay [12] is T7, ETV2 (Homo sapiens, UniProt O00321 1-342).
T7 sequence: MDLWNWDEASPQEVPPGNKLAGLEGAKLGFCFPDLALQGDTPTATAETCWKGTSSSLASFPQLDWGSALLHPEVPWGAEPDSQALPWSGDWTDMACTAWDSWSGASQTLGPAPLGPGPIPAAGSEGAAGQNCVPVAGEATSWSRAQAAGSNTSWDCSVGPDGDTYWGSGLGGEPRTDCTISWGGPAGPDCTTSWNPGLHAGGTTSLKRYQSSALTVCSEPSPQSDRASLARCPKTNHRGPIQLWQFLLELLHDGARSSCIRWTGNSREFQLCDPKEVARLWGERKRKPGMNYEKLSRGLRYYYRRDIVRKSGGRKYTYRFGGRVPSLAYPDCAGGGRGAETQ
A digest of the protocol: as §1

Assay [13] addresses ETV1 (Homo sapiens, UniProt P50549 1-477). Put shortly:
as §1

The target in assay [14] is T8, ERF (Homo sapiens, UniProt P50548 1-548).
T8 sequence: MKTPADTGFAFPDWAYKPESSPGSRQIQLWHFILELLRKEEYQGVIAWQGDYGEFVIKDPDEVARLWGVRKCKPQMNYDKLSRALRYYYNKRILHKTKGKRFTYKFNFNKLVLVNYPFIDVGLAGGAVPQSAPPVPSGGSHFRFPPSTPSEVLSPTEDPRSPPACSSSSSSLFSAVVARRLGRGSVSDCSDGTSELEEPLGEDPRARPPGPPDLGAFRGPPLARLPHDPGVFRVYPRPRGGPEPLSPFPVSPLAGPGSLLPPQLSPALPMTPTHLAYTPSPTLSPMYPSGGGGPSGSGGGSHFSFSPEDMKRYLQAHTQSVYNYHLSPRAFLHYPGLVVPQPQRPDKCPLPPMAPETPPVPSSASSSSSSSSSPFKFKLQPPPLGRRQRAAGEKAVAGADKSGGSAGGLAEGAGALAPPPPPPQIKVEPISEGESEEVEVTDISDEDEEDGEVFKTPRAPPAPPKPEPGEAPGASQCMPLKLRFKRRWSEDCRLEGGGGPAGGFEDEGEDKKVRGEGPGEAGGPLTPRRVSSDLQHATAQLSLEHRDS
Put shortly:
as §1

The target in assay [15] is T9, ETV3L (Homo sapiens, UniProt Q6ZN32 1-361).
T9 sequence: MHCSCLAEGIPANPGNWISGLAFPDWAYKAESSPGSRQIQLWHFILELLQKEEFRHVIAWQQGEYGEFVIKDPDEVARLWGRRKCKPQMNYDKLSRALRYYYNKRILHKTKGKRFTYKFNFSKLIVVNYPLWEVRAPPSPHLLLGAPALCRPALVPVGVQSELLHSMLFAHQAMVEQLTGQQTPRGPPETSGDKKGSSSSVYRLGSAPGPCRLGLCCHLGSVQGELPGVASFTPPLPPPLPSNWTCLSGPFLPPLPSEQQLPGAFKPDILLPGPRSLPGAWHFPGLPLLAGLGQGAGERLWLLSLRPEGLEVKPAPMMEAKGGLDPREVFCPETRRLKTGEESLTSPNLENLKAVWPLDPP
A digest of the protocol:
as §1

In assay [16] the target is T10, ETS2 (Homo sapiens, UniProt P15036 1-469).
T10 sequence: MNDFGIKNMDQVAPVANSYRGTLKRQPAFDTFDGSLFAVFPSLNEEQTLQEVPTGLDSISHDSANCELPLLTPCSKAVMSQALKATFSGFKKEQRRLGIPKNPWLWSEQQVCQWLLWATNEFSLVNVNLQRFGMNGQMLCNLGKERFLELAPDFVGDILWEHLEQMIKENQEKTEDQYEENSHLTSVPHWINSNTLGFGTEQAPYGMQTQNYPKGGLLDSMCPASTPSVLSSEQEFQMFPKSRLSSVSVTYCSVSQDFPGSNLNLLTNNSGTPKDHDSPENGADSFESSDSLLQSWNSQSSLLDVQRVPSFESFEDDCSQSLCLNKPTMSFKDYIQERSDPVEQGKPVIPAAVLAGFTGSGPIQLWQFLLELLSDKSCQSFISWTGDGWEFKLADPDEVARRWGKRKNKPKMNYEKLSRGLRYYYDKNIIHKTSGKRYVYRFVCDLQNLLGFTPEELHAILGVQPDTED
A digest of the protocol:
as §1

Assay [17] has as its target T11, SPDEF (Homo sapiens, UniProt O95238 1-335).
T11 sequence: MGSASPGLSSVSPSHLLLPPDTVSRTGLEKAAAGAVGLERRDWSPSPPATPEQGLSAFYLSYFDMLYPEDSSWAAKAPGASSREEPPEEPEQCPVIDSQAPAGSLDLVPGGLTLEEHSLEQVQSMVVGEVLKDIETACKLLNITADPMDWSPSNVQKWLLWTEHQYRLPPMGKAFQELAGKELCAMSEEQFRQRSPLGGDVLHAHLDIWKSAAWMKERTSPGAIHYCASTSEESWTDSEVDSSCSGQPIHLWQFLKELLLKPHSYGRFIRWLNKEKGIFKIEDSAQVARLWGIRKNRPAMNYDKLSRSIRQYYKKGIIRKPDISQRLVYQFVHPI
A digest of the protocol:
as §1

Assay [18] deals with T12, ETV7 (Homo sapiens, UniProt Q9Y603 1-341).
T12 sequence: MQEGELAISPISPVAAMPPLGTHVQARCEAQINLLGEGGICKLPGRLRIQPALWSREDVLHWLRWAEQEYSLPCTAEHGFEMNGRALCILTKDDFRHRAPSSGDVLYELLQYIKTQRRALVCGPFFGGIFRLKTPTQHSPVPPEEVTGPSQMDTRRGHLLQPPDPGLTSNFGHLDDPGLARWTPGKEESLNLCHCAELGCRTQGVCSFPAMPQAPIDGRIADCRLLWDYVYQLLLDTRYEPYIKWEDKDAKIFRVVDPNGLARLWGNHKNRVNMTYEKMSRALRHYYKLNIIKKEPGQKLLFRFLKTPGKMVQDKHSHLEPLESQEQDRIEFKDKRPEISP
A digest of the protocol:
as §1

The target in assay [19] is T13, ETV3 (Homo sapiens, UniProt P41162-2 1-143).
T13 sequence: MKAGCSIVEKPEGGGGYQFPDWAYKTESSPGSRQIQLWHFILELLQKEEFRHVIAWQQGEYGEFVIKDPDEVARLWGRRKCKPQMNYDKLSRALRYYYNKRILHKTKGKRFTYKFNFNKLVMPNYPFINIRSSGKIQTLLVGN
A digest of the protocol: as §1

Assay [20] deals with ETV6 (Homo sapiens, UniProt P41212 1-452). Put shortly: as §1
ETV6, sequence (P41212 whole entry): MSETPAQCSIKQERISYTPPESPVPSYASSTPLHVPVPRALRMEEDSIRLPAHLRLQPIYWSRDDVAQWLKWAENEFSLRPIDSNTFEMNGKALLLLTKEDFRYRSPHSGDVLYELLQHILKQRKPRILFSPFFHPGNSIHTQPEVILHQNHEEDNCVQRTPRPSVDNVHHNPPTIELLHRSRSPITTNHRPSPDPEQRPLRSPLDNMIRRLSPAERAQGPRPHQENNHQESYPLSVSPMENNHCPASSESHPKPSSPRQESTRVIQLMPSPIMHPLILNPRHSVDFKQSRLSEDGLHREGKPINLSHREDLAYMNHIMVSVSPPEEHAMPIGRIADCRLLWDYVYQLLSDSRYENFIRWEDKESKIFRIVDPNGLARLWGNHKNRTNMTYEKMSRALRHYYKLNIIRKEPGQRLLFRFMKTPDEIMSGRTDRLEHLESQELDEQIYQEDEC

ELF1, sequence (P32519 whole entry): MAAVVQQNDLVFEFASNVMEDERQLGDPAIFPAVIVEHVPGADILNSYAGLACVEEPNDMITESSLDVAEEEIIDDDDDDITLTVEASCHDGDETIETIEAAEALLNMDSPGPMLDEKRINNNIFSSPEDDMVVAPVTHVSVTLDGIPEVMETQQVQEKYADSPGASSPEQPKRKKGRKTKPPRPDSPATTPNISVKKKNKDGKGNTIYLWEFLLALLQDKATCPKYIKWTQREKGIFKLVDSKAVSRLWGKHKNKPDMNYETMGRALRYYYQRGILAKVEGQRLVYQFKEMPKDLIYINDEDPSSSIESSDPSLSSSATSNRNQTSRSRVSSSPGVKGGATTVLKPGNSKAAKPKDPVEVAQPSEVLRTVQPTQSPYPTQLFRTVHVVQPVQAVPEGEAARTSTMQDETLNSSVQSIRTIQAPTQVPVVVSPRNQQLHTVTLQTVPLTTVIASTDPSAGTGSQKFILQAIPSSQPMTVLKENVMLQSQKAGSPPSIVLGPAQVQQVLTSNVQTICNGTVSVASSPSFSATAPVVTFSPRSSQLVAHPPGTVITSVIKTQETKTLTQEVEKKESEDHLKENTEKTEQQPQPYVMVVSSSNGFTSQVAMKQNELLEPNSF
ETV1, sequence (P50549 whole entry): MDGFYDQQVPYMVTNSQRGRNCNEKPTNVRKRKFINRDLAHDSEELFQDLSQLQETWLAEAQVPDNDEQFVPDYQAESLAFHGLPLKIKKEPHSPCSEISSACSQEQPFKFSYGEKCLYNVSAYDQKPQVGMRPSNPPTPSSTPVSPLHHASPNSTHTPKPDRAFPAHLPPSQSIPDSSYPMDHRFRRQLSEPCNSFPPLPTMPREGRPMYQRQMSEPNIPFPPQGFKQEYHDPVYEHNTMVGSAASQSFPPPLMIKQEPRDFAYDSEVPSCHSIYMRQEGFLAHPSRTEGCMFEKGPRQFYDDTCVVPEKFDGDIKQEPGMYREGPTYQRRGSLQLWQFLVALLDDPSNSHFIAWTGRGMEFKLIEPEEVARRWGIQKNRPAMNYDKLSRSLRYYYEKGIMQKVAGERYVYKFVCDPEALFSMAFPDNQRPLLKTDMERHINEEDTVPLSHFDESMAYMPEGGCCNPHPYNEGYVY
SPIB, sequence (Q01892 whole entry): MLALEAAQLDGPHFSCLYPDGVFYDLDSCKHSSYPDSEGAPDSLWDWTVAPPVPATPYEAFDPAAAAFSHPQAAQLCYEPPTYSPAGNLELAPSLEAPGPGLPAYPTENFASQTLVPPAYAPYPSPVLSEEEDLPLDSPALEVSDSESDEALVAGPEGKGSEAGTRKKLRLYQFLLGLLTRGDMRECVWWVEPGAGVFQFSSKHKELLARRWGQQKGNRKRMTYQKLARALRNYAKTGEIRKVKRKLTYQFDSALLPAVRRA

CCCAAA: the binding signal in assay [1] was 1.15 fold enrichment (6-mer frequency, TF over GST control); in assay [2], 1.17 fold enrichment (6-mer frequency, TF over GST control); in assay [3], 1.13 fold enrichment (6-mer frequency, TF over GST control); in [4], 1.18 fold enrichment (6-mer frequency, TF over GST control); in assay [5], 1.12 fold enrichment (6-mer frequency, TF over GST control); in [6] it was 1.15 fold enrichment (6-mer frequency, TF over GST control). Moreover, the binding signal in assay [7] was 1.14 fold enrichment (6-mer frequency, TF over GST control); in assay [8] it was 1.08 fold enrichment (6-mer frequency, TF over GST control); in assay [9] it was 1.07 fold enrichment (6-mer frequency, TF over GST control); in assay [10] it was 1.17 fold enrichment (6-mer frequency, TF over GST control); in [11], 1.06 fold enrichment (6-mer frequency, TF over GST control); in assay [12] it was 1.3 fold enrichment (6-mer frequency, TF over GST control). The binding signal in assay [13] was 1.08 fold enrichment (6-mer frequency, TF over GST control); in assay [14] it was 1.11 fold enrichment (6-mer frequency, TF over GST control); in assay [15], 1.12 fold enrichment (6-mer frequency, TF over GST control); in assay [16], 1.02 fold enrichment (6-mer frequency, TF over GST control); in assay [17], 1.06 fold enrichment (6-mer frequency, TF over GST control); in assay [18], 1.09 fold enrichment (6-mer frequency, TF over GST control). Further, the binding signal in assay [19] was 1.02 fold enrichment (6-mer frequency, TF over GST control); in [20], 1.1 fold enrichment (6-mer frequency, TF over GST control).

(Values after PMC7862700, “An all-to-all approach to the identification of sequence-specific readers for epigenetic DNA modifications on cytosine”.)
